SMN2 splice up = qHTS Assay for Enhancers of SMN2 Splice Variant Expression; 210,000 tested, 2.8% active; Potency, µM (top dose mostly 46.1 µM), for inactives: at the highest dose activity change, positive = activation, most hits filed as activators; HEK293 SMN2-luciferase splicing reporter, luminescence, 30-36 h; further: % of control where 0% means no effect; nearly all actives have a fitted effect of over 55% in size
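HEK293 cells carry an SMN2 minigene-luciferase reporter in which exon 7 inclusion puts luciferase in frame. Cells were seeded at 2000 cells/well, attached for 10-12 hours, then exposed to compounds for 30-36 hours at 37C before ONE-Glo luminescence.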
FLuc counter = qHTS profiling assay for firefly luciferase inhibitor/activator using purifed enzyme and Km concentrations of substrates (counterscreen for miR-21 project); Luciferin 4-monooxygenase (Photinus pyralis), P08659; purified FLuc, Km substrates, luminescence inhibition; Potency, µM (titrated, usually from 57.5 µM), for inactives: at the highest dose activity change, negative = inhibition, usual class: inhibitors; 360,000 tested, 6.9% active;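 further: plate controls were vehicle for no effect and reference inhibitor for full effect; nearly all actives have a fitted effect of over 55% in size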
Target sequence (P08659 whole entry, looked up): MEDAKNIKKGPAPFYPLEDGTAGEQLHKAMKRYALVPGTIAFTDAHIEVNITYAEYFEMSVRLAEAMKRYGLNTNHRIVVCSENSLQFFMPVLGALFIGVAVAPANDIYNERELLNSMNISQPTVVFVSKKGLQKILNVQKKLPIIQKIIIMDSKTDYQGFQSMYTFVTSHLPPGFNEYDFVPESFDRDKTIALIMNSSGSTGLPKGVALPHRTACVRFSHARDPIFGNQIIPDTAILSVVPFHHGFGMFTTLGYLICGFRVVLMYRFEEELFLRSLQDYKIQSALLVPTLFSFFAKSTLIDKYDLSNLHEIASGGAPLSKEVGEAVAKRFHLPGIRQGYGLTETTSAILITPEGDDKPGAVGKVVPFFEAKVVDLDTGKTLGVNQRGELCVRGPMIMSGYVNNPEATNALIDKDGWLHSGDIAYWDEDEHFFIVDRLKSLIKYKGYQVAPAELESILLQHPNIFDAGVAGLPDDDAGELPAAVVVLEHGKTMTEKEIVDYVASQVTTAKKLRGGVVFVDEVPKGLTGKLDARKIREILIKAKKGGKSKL
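Purified P. pyralis luciferase, 10 nM final, with Km-level 10 uM D-luciferin and 10 uM ATP in 50 mM Tris acetate pH 7.5, 10 mM Mg acetate, 0.01% Tween-20, 0.05% BSA; 6-point qHTS titration about 60 µM downward; luminescence read.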
KinaseGlo FLuc = Counterscreen for Luciferase (Kinase-Glo TM) Inhibition | Luciferin 4-monooxygenase (Photuris pensylvanica), Q27757 | Potency, µM (doses to about 38.3 µM), for the others: at the top dose activity change, negative = inhibition, actives largely listed as inhibitors | Kinase-Glo luciferase, ATP luminescence, 8 min | 200,000 tested, 0.28% active; further: on the % scale 0 is the no-effect control and ±100 the full control effect; nearly all actives have a fitted effect of over 60% in size
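Compounds were added to a substrate mix at pH 7.2 (50 mM imidazole, 10 uM ATP, within the enzyme's linear range), followed by Kinase-Glo detection reagent; luminescence was measured after 8 minutes at ambient temperature.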
ELG1 genotox = qHTS screen for small molecules that induce genotoxicity in human embryonic kidney (HEK293T) cells expressing luciferase-tagged ELG1; HEK293T ELG1-luciferase reporter, luminescence, 16 h; Potency, µM (series often up to 46 µM), without a hit: at the highest dose activity change, positive = activation, hits mostly activators; 330,000 tested, 1.3% active; AID 504466, 2011; further: % of control where 0% means no effect; nearly all actives have a fitted effect of over 60% in size
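Reporter readout depends on ELG1 protein level, which increases with genetic stress. After 16 hr compound exposure at 37 °C, luciferase activity was quantified using ONE-Glo.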
Rab9 promoter act = qHTS Assay for Rab9 Promoter Activators | Potency, µM (titrated, usually from 9.22 µM), for the others: top-dose activation, negative = inhibition, usual class: activators | Huh7 Rab9 promoter-luciferase reporter, luminescence, 24 h | 320,000 tested, 2.8% active | AID 485297, 2010; further: % of control where 0% means no effect; nearly all actives have a fitted effect of over 60% in size
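Luminescence read-out: Huh7 cells stably expressing Rab9-luciferase, treated 24 h with compound at 37 °C, then lysed with luciferase reagent for 10 min at ambient before reading.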
NPC1 promoter act = qHTS Assay for NPC1 Promoter Activators; Huh7 NPC1 promoter luciferase reporter, 24 h; Potency, µM (highest dose often 9.22 µM), for inactives: at the highest dose activation, usual class: activators; 320,000 tested, 2.4% active; AID 485313, 2010; further: % of control where 0% means no effect; nearly all actives have a fitted effect of over 60% in size
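Luminescence read-out of NPC1 promoter-driven luciferase in stably transfected Huh7 cells; compounds delivered in DMSO and left 24 h at 37C, 5% CO2, qHTS titration format.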
Numbers without * were called inactive; ? = inconclusive; / = no result given; [ ] = remark or other dose. In the library only some 7.5% were active in any assay of this set; here they are far more common. The call rests on the fitted dose curve; in most records, active means well fitted curve in the direction sought with a large enough effect; inconclusive means small, poorly fitted or top-dose-only effect, or another doubt; inactive means no such curve, though single readings can be large; an effect the other way counts as inactive or inconclusive. Potency means the concentration at half of the fitted maximal effect.

SMILES | SMN2 splice up | FLuc counter | KinaseGlo FLuc | ELG1 genotox | Rab9 promoter act | NPC1 promoter act
Cc1cc(N)n2ncc(-c3ccccc3)c2n1 | 15.8µM* | 9.53µM* | 3.8% | 10.3µM* | 1.58µM* | 2.82µM*
CC(=O)N1c2ccc(S(=O)(=O)NCCC(=O)Nc3cccc(Cl)c3)cc2CC1C (stereo not given) | / | 0.5% | / | -0.9%[9.26 µM] | -9.2% | 2.4%
CN=c1scc(-c2ccc(F)cc2)n1/N=C/c1ccc(O)c(O)c1 | ? | 0.675µM* | -18.7% | -6.8% | 14.9% | -43.8%
O=C(OCC(=O)N1CCc2ccccc21)c1ccccc1 | 1.6% | 9.53µM* | -5.3% | ? | 5.9% | -0.8%
Cc1ccc(C(=O)O)c(C(=O)Nc2nc(C)cs2)c1 | -7.6% | -1.3% | -0.1% | 1.0% | -1.4% | -0.1%
Cc1cc(C)nc(N/N=C/c2ccccc2OCc2cccc(Br)c2)n1 | -10.3% | 19µM* | 2.9% | 0.8% | -4.6% | -0.8%
COc1cccc(C(=O)Nc2ccc(-c3nc4ccc(C)cc4s3)cc2)c1OC | / | -0.6% | / | / | / | /
CCN1CCN(c2nc(C)nc3c2sc(=S)n3C)CC1 | -0.8% | -16.7% | 3.0% | 2.9% | -6.3% | -1.6%
COc1ccc(C2C(C(=O)Nc3ccc(C)cc3C)=C(C)Nc3nc4ccccc4n32)c(OC)c1 (stereo not given) | -21.0% | 2.8% | / | / | / | /
CCCCOc1ccc(C(=O)Nc2onc3c2CCCC3)cc1 | 22.4µM* | 1.69µM* | / | / | / | /
Nn1cnnc1SCC(=O)Nc1ccc(C2CCCCC2)cc1 | ? | 5.36µM* | -6.8% | ? | ? | 3.55µM*
COc1ccccc1NC(=O)c1cc2ccc3cccnc3c2[nH]1 | / | 2.69µM* | / | / | / | /
Cc1csc(NC(=O)/C=C/c2ccco2)n1 | 15.8µM* | 6.75µM* | -3.2% | ? | 2.82µM* | 12.9%
CCOc1ccc(CNC(=O)CCCn2ccc3cc(S(=O)(=O)N4CCCC4)ccc32)cc1 | / | 16.9µM* | / | -12.2% | -8.5% | -1.2%
COC(=O)Cn1c2nc3ccccc3nc2c2cccc(C)c21 | / | -3.1% | / | -2.9% | -3.8% | 0.2%
COc1ccc(CC(=O)NNc2ncnc3c2cnn3-c2ccc(C)cc2)cc1 | / | 4.5% | / | 4.6% | -1.5% | -0.5%
O=C(COc1ccccc1Cl)Nc1ccc(Cl)cn1 | 11.2µM* | 0.953µM* | -3.1% | 3.16µM* | 1.41µM* | 2.24µM*
O=[N+]([O-])c1cccc(-c2noc(-c3cccs3)n2)c1 | / | 2.69µM* | / | 14.6µM* | 2.51µM* | 3.55µM*
Cc1ccc(Cl)cc1N(C(=O)c1csnn1)C(C(=O)NC1CCCC1)c1ccco1 (stereo not given) | / | 3.5% | / | -5.7% | -3.1% | -3.7%
CCOC(=O)CNc1ccc(C(=O)OCC)cc1[N+](=O)[O-] | 8.0% | -12.8% | -0.1% | 4.0% | 1.5% | -1.7%
N#CCCCSc1ncccc1-c1nc2ccccc2[nH]1 | -6.9% | ? | -0.5% | 14.8% | ? | ?
CN(C(=O)COC(=O)c1ccc2ccccc2n1)C1CCCCC1 | / | / | / | -2.2% | / | /
Cc1noc(C)c1S(=O)(=O)NCCc1csc2nc(-c3ccc(F)cc3)nn12 | / | -14.1% | / | / | / | /
CCOC(=O)c1sc(Nc2nc3c(OC)cccc3s2)nc1C | ? | 6.75µM* | -8.0% | ? | ? | ?
CCOC(=O)c1cnc(-n2nc(C)cc2C)nc1N(C)C | ? | 5.36µM* | ? | ? | 4.47µM* | ?
COc1cc(/C=N/NC(N)=S)ccc1OC(=O)c1ccc(C)cc1 | 20.7% | -11.4% | -7.2% | -8.1% | -0.2% | 2.9%
CCC1CN(C(=O)N2CCC(C(=O)NCc3ccccc3F)CC2)c2ccccc2O1 (stereo not given) | / | 0.1% | / | / | / | /
CNc1nc(-c2ccc(Cl)cc2)cs1 | 19.9% | 6.75µM* | -2.0% | ? | 2.82µM* | 2.82µM*

Screening results: PubChem, National Center for Advancing Translational Sciences (NCATS)
